Inconclusive results are not listed. A call without a number means that no potency is given here. Active and inactive are the calls of the source. Unless noted, the call rests on the fitted dose curve.
Columns and labels:
[1] = qHTS for Inhibitors of the Functional Ribonucleoprotein Complex (vRNP) of Lassa (LASV) Arenavirus: Viability assay - alamar blue signal for LASV Primary Screen (AID 1347083; calls by dose curve; tested in HEK293 reporter line; further: nearly all actives have a fitted effect of over 80% in size; further: potency means the concentration at half of the fitted maximal effect)
[2] = qHTS for Inhibitors of the Functional Ribonucleoprotein Complex (vRNP) of Lymphocytic Choriomeningitis Arenaviruses (LCMV): Viability assay - alamar blue signal for LCMV Primary Screen (AID 1347085; calls by dose curve; tested in HEK293 reporter line; further: nearly all actives have a fitted effect of over 80% in size; further: potency means the concentration at half of the fitted maximal effect)
[3] = Primary qHTS for inhibitors of SARS-S pseudo-typed particle cell entry (AID 1479145); further: nearly all actives have a fitted effect of over 45% in size
[4] = Primary qHTS for Huh7 cytotoxicity: counterscreen for inhibitors of MERS-S pseudotyped particle cell entry (AID 1479147); settings: outcome: dose series up to 57.1 µM unless noted
[5] = Primary qHTS for inhibitors of MERS-S pseudo-typed particle cell entry (AID 1479149); further: nearly all actives have a fitted effect of over 60% in size
[6] = Primary qHTS for Vero E6 cytotoxicity: counterscreen for inhibitors of SARS-S pseudo-typed particle cell entry (AID 1479150); settings: outcome: dose series up to 57.1 µM unless noted
[7] = molecular target: Alpha-galactosidase (Coffea arabica) (UniProt Q42656); experiment: Counterscreen for Glucocerebrosidase Inhibitors: qHTS Assay for Coffee Bean alpha-Galactosidase at pH 4.5 (AID 957; active means well fitted curve in the direction sought with a large enough effect; an effect the other way counts as inactive or inconclusive)
Sequence of Alpha-galactosidase (Coffea arabica) (Q42656 whole entry, looked up): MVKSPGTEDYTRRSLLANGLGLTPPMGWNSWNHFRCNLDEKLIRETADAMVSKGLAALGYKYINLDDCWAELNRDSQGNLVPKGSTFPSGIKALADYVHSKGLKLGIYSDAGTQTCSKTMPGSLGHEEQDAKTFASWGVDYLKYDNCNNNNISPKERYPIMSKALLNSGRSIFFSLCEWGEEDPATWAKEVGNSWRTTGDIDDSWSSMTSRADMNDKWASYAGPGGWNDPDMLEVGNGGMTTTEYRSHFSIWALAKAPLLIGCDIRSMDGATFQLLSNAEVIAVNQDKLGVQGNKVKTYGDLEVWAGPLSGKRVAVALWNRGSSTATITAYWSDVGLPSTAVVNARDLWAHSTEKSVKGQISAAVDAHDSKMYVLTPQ
In short: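 Fluorogenic qHTS at pH 4.5 (citrate buffer with Tween-20): 2 nM enzyme, 80 uM 4-MU-alpha-galactoside substrate, compound titrated 0.7 nM to 77 uM, 20 min room temperature. Glycine/NaOH stop; 4-MU read Ex 365/Em 440; Hill-equation AC50 against no-enzyme and enzyme controls.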

[8] = molecular target: Alpha-galactosidase (Coffea arabica) (UniProt Q42656); experiment: Counterscreen for Glucocerebrosidase Inhibitors: qHTS Assay for Coffee Bean alpha-Galactosidase at pH 5.9 (AID 998; active means well fitted curve in the direction sought with a large enough effect; an effect the other way counts as inactive or inconclusive)
In short: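 In 50 mM citric acid pH 5.9 with 0.005% Tween-20, coffee bean enzyme hydrolyses 80 uM 4-MU alpha-D-galactopyranoside over 20 min at RT. Activity is normalized to controls; AC50 comes from Hill-modelled concentration-response data.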

[9] = Confirmatory qHTS for VERO E6 Cytotoxicity Assay: Counterscreen for SARS-CoV-2 CPE Assay (AID 1508605); further: nearly all actives have a fitted effect of over 60% in size
[10] = Cytotoxicity counterscreen for inhibitors of SARS-CoV-2 cell entry (AID 1645845); further: nearly all actives have a fitted effect of over 50% in size
In short: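 After a 15 min room-temperature ATPLite 1step step, luminescence reflected ATP remaining in HEK293-ACE2 cells exposed to compound for 1 h plus 48 h at 37 C, with percent activity set by cell and no-cell controls.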

[11] = Validation screen for inhibitors of Lassa infection (AID 463096)
[12] = Primary qHTS to identify inhibitors of SARS-CoV-2 cell entry (AID 1645846); settings: activity change, negative = inhibition: at 57.1 µM (top of the series) unless noted; further: nearly all actives have a fitted effect of over 45% in size
In short: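 Inhibition of spike-mediated entry was scored in human ACE2-transfected Expi293F cells. Particles were MLV-pseudotyped with Wuhan-Hu-1 S carrying a 19-aa C-terminal deletion; signal was luciferase after two days, scaled between spike PP and fusion-protein-free PP.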

[13] = Inducers of the Endoplasmic Reticulum Stress Response (ERSR) in human glioma: Validation (AID 504836; active means well fitted curve in the direction sought with a large enough effect; an effect the other way counts as inactive or inconclusive)
In short: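 Stably transfected U87-MG human glioma cells carrying a GRP78-based luminescent sensor were seeded at 1000 cells/well, pin-dosed with compounds and incubated 16 h. Luciferase reagent was then added, and end-point luminescence was read after 10 min at room temperature.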

[14] = Confirmatory qHTS to identify inhibitors of SARS-CoV-2 cell entry (AID 1645844); further: potency means the concentration at half of the fitted maximal effect; nearly all actives have a fitted effect of over 45% in size
In short: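 Using stable human ACE2 Expi293F cells, compounds preincubated 1 hr before spike pseudoparticle infection; luciferase signal after 48 hr at 37C, 5% CO2, normalised to spike PP and no-fusion-protein PP wells.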

[15] = VSVG counterscreen qHTS to identify inhibitors of SARS-CoV-2 cell entry (AID 1645847); further: potency means the concentration at half of the fitted maximal effect; nearly all actives have a fitted effect of over 65% in size
In short: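 Luminescence from a luciferase reporter, normalised to bald particle and VSV-G pseudotyped particle wells, is the read-out. Cells are HEK293 expressing human ACE2, exposed to compound 1 h before a 48 h particle infection at 37 °C.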

[16] = qHTS profiling of the MIPE4 collection as inhibitors of Plasmodium falciparum (3D7) proliferation (AID 743344; call rule not given here); settings: P. falciparum 3D7 in erythrocytes, SYBR Green DNA fluorescence, 72 h; at 28.5 µM (top of the series) unless noted
In short: (§1)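 Parasite DNA was quantified by SYBR Green I fluorescence (ex 485, em 535 nm) after overnight lysis in saponin/Triton buffer at room temperature. Cultures at 0.3% parasitemia and 2.5% hematocrit were first exposed to compound for 72 h at 37 C; signals were normalised to artemisinin (0.29 uM) and vehicle wells.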

[17] = qHTS profiling of the MIPE4 collection as inhibitors of Plasmodium falciparum (DD2) proliferation (AID 743345; call rule not given here); settings: P. falciparum Dd2 in erythrocytes, SYBR Green DNA, 72 h; at 28.5 µM (top of the series) unless noted
In short: as §1

[18] = qHTS profiling of the MIPE4 collection as inhibitors of Plasmodium falciparum (DD2) proliferation (Rep 2) (AID 743346; call rule not given here); settings: P. falciparum Dd2 in erythrocytes, SYBR Green DNA, 72 h; at 28.5 µM (top of the series) unless noted
In short: as §1

With CC(C(=O)O)c1ccc(C(=O)c2cccs2)cc1 (stereo not given) the Potency [1] was “inactive”, the Potency [2] was “inactive” and the Potency [3] was “inactive”. For the same compound, the outcome [4] was “inactive”, the Potency [5] was “inactive” and the outcome [6] was “inactive”.
For O=c1ccc2ccc(O)c(O)c2o1, the outcome [7] was “inactive”, the outcome [8] was “inactive” and the Potency [1] was “inactive”. The Potency [2] was “inactive”.
For O=C(N[C@@H](c1ccccc1)[C@@H]1CCCCN1)c1cccc(C(F)(F)F)c1Cl, the Potency [1] was 24.3 nM (active), the Potency [2] was 8.6 nM (active) and the Potency [9] was “inactive”. The Potency [10] was “inactive”.
In the case of CC(C)NC[C@@H](O)COc1cccc2ccccc12, the outcome [8] is reported as “inactive”, the Potency [11] is reported as “inactive” and the Potency [1] is reported as “inactive”. The Potency [2] was “inactive”, the outcome [4] was “inactive” and the outcome [6] was “inactive”. For the same compound, the Potency [10] was “inactive” and the activity change, negative = inhibition [12] was -4.9%.
With CC(C)NC[C@H](O)COc1cccc2ccccc12 the outcome [13] was “inactive”, the Potency [1] was “inactive” and the Potency [2] was “inactive”.
For Cc1cc(C(C)Nc2ccccc2)c2nc(N3CCOCC3)cc(=O)n2c1 (stereo not given), the Potency [1] was 1930 nM (active), the Potency [2] was 544 nM (active) and the Potency [10] was “inactive”.
For C[C@@]1(C(=O)Nc2ccc(F)nc2)CCCN1c1nc(Nc2cc(C3CC3)[nH]n2)c2cccn2n1, the Potency [1] was 6110 nM (active), the Potency [2] was 1370 nM (active) and the Potency [14] was 171 nM (active). For the same compound, the Potency [10] was “inactive” and the Potency [15] was 2710 nM (active).
In the case of COc1cc([C@@H]2c3cc4c(cc3[C@@H](O[C@@H]3O[C@@H]5CO[C@@H](C)O[C@@H]5[C@H](O)[C@@H]3O)[C@H]3COC(=O)[C@H]23)OCO4)cc(OC)c1O, the Potency [1] is reported as 2170 nM (active), the Potency [2] is reported as 2170 nM (active) and the outcome [4] is reported as “inactive”. The outcome [6] was “inactive”, the Potency [14] was 541 nM (active) and the Potency [15] was 383 nM (active).
With O=C(c1ccc(OCCCc2cnc[nH]2)cc1)C1CC1 the outcome [13] was “inactive”, the Potency [1] was “inactive” and the Potency [2] was “inactive”.
Compound NC(=O)c1ncn([C@@H]2O[C@H](CO)[C@@H](O)[C@@H]2O)n1 has a parasite growth, % of DMSO control [16] of 91.7%, a parasite growth remaining, % of DMSO control (lower = more inhibition) [17] of 90.2% and a parasite growth, % of control (lower = inhibition) [18] of 53.8%. The Potency [1] was “inactive” and the Potency [2] was “inactive”.
With N#Cc1c(NC(=O)c2cccc3ccccc23)sc2c1CCCC2 the Potency [1] was 769 nM (active), the Potency [2] was 1090 nM (active) and the Potency [14] was 1080 nM (active). For the same compound, the activity change, negative = inhibition [12] was -63.8% and the Potency [15] was 764 nM (active).
In the case of CCN1CCCC1=O, the Potency [1] is reported as “inactive”, the Potency [2] is reported as “inactive” and the Potency [3] is reported as “inactive”. For the same compound, the outcome [4] was “inactive”, the Potency [5] was “inactive” and the outcome [6] was “inactive”. The Potency [10] was “inactive” and the Potency [12] was “inactive”.

— PubChem BioAssay (NCATS)
